# In PubChem BioAssay (NCI):
# Values joined by “and” are separate entries in the source; they are usually repeats but may differ in a detail not shown here. Equal values may be shown once. About 83,000 compounds went through this panel and 20% of them were active in at least one assay; those are over-represented in the sample as a whole.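 A percent growth of 40 corresponds to 60% growth inhibition; 0 means no net growth; -100 means all cells died. Active threshold: below 10.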 Values without a mark were called inactive. Active and inactive are the calls of the source.
# System: PC-3 prostate
# Experiment: NCI-60 one-dose screen, 48 h (100 = growth as untreated, 0 = no growth, -100 = all killed)
# Conditions: 10 µM
row,Structure (SMILES),growth
1,COc1ccccc1[As]=[As]c1ccccc1OC (configuration not stated),-78.9% (active)
2,O=S(=O)(F)c1ccc(Cl)cc1,91.4%
3,C/C1=C\[C@H](C)C[C@H](C)OC(=O)C[C@H](c2ccc(O)cc2)NC(=O)[C@@H](Cc2c(Br)[nH]c3ccccc23)N(C)C(=O)[C@H](C)NC(=O)[C@@H](C)C1,-59.6% (active)
4,CC1CCC2(OC1)OC1C(O)C3C4CCC5CC(OC6OC(CO)C(OC7OC(CO)C(O)C(OC8OCC(O)C(O)C8O)C7OC7OC(CO)C(O)C(OC8OC(CO)C(O)C(O)C8O)C7O)C(O)C6O)C(O)CC5(C)C4CCC3(C)C1C2C (configuration not stated),-93.4% (active)
5,[Cl][Hg][c]1ccc2ccccc2c1,-35.1% (active)
6,COc1cc(/C=C(/C)[N+](=O)[O-])ccc1O,60.7% and 56.6%
7,O=[N+]([O-])c1cc[n+]([O-])c2ccccc12,-10.8% (active)
8,[O-][n+]1ccccc1S,30.8%
9,O=C1CCC(=O)N1SC(Cl)(Cl)Cl,91.2%
10,Cc1cc([N+](=O)[O-])c2ccccc2[n+]1[O-],-10.8% (active) and -56% (active)
11,CC/C(=C/c1ccc(OC)cc1)[N+](=O)[O-],59.2%
12,COc1cc(/C=C\[N+](=O)[O-])ccc1O,97.6% and 90.3%
13,Oc1c(I)cc(I)cc1I,93.1%
14,COC(=O)C1C(O)C(C)C(O)C(C)/C=C\C=C(C)C(=O)Nc2c(C)c(OC(C)=O)c3c(c2O)C(=O)C(C)=C2OCOC(=C23)C(C)=CC(C)(O)C(O)C(C)C1O (configuration not stated),48.8%
15,COC1CC2C=C(C)/C=C/C=C/C(=O)NC(c3ccccc3)C/C=C/CCC(O)CC(=O)C2=C1O (configuration not stated),-91.1% (active)
16,C=C1C(=O)O[C@@H]2C[C@@H](C)[C@@H]3C=CC(=O)[C@@]3(C)[C@@H](O)[C@H]12,-62% (active)
17,CC12OOC(c3ccccc31)c1c2ccc2ccccc12 (configuration not stated),-74.4% (active)
18,Cn1c(O)c(N=O)c(=O)n(C)c1=O,101% and 95.1%
19,CC(C)C1(NC(=O)C2CC3c4cccc5[nH]cc(c45)CC3N(C)C2)OC2(O)C3CCCN3C(=O)C(Cc3ccccc3)N2C1=O (configuration not stated),81.1%
20,C#CC1(O)CCC(C(C)(C)C)CC1 (configuration not stated),97.1%
21,O=[N+]([O-])/C=C/c1ccc(Cl)cc1[N+](=O)[O-],46.4%
22,COC(C(=O)C(O)C(C)O)C1Cc2cc3cc(OC4CC(OC(C)=O)C(OC5CC(O)C(OC)C(C)O5)C(C)O4)cc(O)c3c(O)c2C(=O)C1OC1CC(OC2CC(OC3CC(C)(O)C(OC(=O)C(C)C)C(C)O3)C(O)C(C)O2)C(O)C(C)O1 (configuration not stated),1.13% (active)
23,COC12c3c(C)cc(O)c4c(=O)occ(c34)C(=O)C1C13COC(=O)c4c(O)cc(C)c(c41)C(=O)C2C3OC(C)=O (configuration not stated),80.2%
24,[Cl][Sn]([c]1ccccc1)([c]1ccccc1)[c]1ccccc1,-72.9% (active)
25,C=NCC#N,96.3% and 122%
26,CC(=O)[O][Hg][c]1c(C)c(C)cc(C)c1C,-77.3% (active)
27,[Cl][Hg][c]1ccc(Cl)s1,64.1%
28,COc1ccc(/C=C(\C)[N+](=O)[O-])cc1OC,51%

# System: SK-MEL-5 melanoma
# Experiment: as above
# Conditions: 10 µM
row,Structure (SMILES),growth
1,COc1ccccc1[As]=[As]c1ccccc1OC (configuration not stated),-99.3% (active)
2,O=S(=O)(F)c1ccc(Cl)cc1,108%
3,C/C1=C\[C@H](C)C[C@H](C)OC(=O)C[C@H](c2ccc(O)cc2)NC(=O)[C@@H](Cc2c(Br)[nH]c3ccccc23)N(C)C(=O)[C@H](C)NC(=O)[C@@H](C)C1,-74.5% (active)
4,CC1CCC2(OC1)OC1C(O)C3C4CCC5CC(OC6OC(CO)C(OC7OC(CO)C(O)C(OC8OCC(O)C(O)C8O)C7OC7OC(CO)C(O)C(OC8OC(CO)C(O)C(O)C8O)C7O)C(O)C6O)C(O)CC5(C)C4CCC3(C)C1C2C (configuration not stated),-62.2% (active)
5,[Cl][Hg][c]1ccc2ccccc2c1,-100% (active)
6,COc1cc(/C=C(/C)[N+](=O)[O-])ccc1O,82.3% and 64.6%
7,O=[N+]([O-])c1cc[n+]([O-])c2ccccc12,-92.5% (active)
8,[O-][n+]1ccccc1S,48.9%
9,NNc1ccccc1,87.9%
10,O=C1CCC(=O)N1SC(Cl)(Cl)Cl,99.5%
11,Cc1cc([N+](=O)[O-])c2ccccc2[n+]1[O-],-84% (active) and -58.2% (active)
12,CC/C(=C/c1ccc(OC)cc1)[N+](=O)[O-],36.2%
13,COc1cc(/C=C\[N+](=O)[O-])ccc1O,77% and 79.3%
14,Oc1c(I)cc(I)cc1I,98.1%
15,COC(=O)C1C(O)C(C)C(O)C(C)/C=C\C=C(C)C(=O)Nc2c(C)c(OC(C)=O)c3c(c2O)C(=O)C(C)=C2OCOC(=C23)C(C)=CC(C)(O)C(O)C(C)C1O (configuration not stated),99%
16,COC1CC2C=C(C)/C=C/C=C/C(=O)NC(c3ccccc3)C/C=C/CCC(O)CC(=O)C2=C1O (configuration not stated),-97.2% (active)
17,C=C1C(=O)O[C@@H]2C[C@@H](C)[C@@H]3C=CC(=O)[C@@]3(C)[C@@H](O)[C@H]12,-93.5% (active)
18,CC12OOC(c3ccccc31)c1c2ccc2ccccc12 (configuration not stated),61.7%
19,Cn1c(O)c(N=O)c(=O)n(C)c1=O,100% and 98.1%
20,CC(C)C1(NC(=O)C2CC3c4cccc5[nH]cc(c45)CC3N(C)C2)OC2(O)C3CCCN3C(=O)C(Cc3ccccc3)N2C1=O (configuration not stated),89.8%
21,C#CC1(O)CCC(C(C)(C)C)CC1 (configuration not stated),105%
22,O=[N+]([O-])/C=C/c1ccc(Cl)cc1[N+](=O)[O-],81.4%
23,COC(C(=O)C(O)C(C)O)C1Cc2cc3cc(OC4CC(OC(C)=O)C(OC5CC(O)C(OC)C(C)O5)C(C)O4)cc(O)c3c(O)c2C(=O)C1OC1CC(OC2CC(OC3CC(C)(O)C(OC(=O)C(C)C)C(C)O3)C(O)C(C)O2)C(O)C(C)O1 (configuration not stated),-97.3% (active)
24,COC12c3c(C)cc(O)c4c(=O)occ(c34)C(=O)C1C13COC(=O)c4c(O)cc(C)c(c41)C(=O)C2C3OC(C)=O (configuration not stated),111%
25,[Cl][Sn]([c]1ccccc1)([c]1ccccc1)[c]1ccccc1,-88.7% (active)
26,C=NCC#N,106% and 102%
27,CC(=O)[O][Hg][c]1c(C)c(C)cc(C)c1C,-57.5% (active)
28,[Cl][Hg][c]1ccc(Cl)s1,46%
29,COc1ccc(/C=C(\C)[N+](=O)[O-])cc1OC,54.6%
